# An excerpt weighted towards active compounds, which were near 2% of everything screened.
# A3A deaminase = APOBEC3A ssDNA deaminase inhibitors, primary screen, selectivity assay for APOBEC3G inhibitor project, biochemical, FAM/TAMRA oligo cleavage fluorescence; inhibition, % at 20 µM; recombinant A3A, FAM/TAMRA ssDNA deamination fluorescence; DNA dC->dU-editing enzyme APOBEC-3A (Homo sapiens), P31941; AID 493011, 2011; 330,000 compounds, 0.41% hits;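 active = at least 40% inhibition at 20 µM here, with at most 30% in a related deaminase screen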;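 also: plate controls were A3A with DMSO for no effect and wells lacking A3A enzyme for full effect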
# Fh CTSL1 inh = Fasciola hepatica cathepsin L1 inhibitors, primary screen, counter-screen for PFM18AAP inhibitor project, biochemical, QFRET, fluorogenic peptide substrate | AID 1906, 2009 | 300,000 compounds, 0.49% hits | inhibition, % at 5.96 µM | recombinant F. hepatica cathepsin L1, Z-Leu-Arg-MCA fluorescence;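 active = inhibition above the mean of all tested compounds plus 3 SD, set per screening campaign, cut at about 17% in these data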;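 also: 0% = plate median of test compound wells and 100% = 1 µM Z-Phe-Ala-diazomethylketone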
# APOBEC3G inh = APOBEC3G DNA deaminase inhibitors, primary screen, biochemical, fluorescence, single-stranded DNA substrate, uHTS | DNA dC->dU-editing enzyme APOBEC-3G (Homo sapiens), Q9HC16 | recombinant A3G, ssDNA deamination FAM/TAMRA fluorescence | 330,000 compounds, 0.28% hits | inhibition, % at 20 µM;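 active = inhibition of at least 40% at 20 µM, with no more than 30% in the related APOBEC3A deaminase screen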;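 also: plate controls were DMSO wells with A3G for no effect and wells lacking A3G enzyme for full effect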
# sPLA2-III inh = human group III sPLA2 inhibitors, primary screen, biochemical, QFRET, BODIPY PC-A2 liposome substrate; inhibition, % at 12.2 µM; Group 3 secretory phospholipase A2 (Homo sapiens), Q9NZ20; 370,000 compounds, 0.56% hits; QFRET BODIPY PC-A2 liposome hydrolysis, fluorescence; AID 743126, 2013;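 active = inhibition above mean plus 3 SD of compounds lying within the high and low control bounds, cut at about 19% in these data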;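 also: 0% = median of test compound wells and 100% = no enzyme DMSO wells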
# Target sequence (Q9NZ20 whole entry, looked up): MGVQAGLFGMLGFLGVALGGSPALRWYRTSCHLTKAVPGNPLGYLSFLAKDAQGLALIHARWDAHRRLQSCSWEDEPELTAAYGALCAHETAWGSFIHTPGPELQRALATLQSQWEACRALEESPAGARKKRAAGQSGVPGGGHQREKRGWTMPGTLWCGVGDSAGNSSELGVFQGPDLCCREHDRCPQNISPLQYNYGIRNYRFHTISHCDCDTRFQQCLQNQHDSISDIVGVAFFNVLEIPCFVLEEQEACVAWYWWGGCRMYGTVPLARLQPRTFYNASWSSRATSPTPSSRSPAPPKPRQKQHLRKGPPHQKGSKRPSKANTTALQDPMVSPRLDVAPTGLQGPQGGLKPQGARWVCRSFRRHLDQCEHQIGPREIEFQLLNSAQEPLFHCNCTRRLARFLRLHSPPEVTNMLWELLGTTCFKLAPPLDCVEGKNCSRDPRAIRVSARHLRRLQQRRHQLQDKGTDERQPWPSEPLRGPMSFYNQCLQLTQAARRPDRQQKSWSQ
# NALP1 yeast inh = NALP1 inflammasome inhibitors in reconstituted yeast, colorimetric, S. cerevisiae, triplicate retest; S. cerevisiae NALP1/ASC/caspase-1 growth, X-gal OD620, 72 h; inhibition, % at 10 µM; 280,000 compounds, 0.61% hits; in the data active = inhibition mostly above about 24%, no sharp cut-off; inactive = mostly below about 32%
# A3A conf = APOBEC3A deaminase inhibitors, retest, confirmation, selectivity assay for APOBEC3G inhibitor project, biochemical, single concentration, fluorescence readout. shares compounds with A3A deaminase. recombinant A3A, ssDNA deaminase UDG fluorescence assay. inhibition, % at 20 µM. 1,400 compounds, 63% hits;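 active = inhibition reaching a set limit, 80% of the first screen's cutoff, at 20 µM in any replicate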;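 also: plate controls were DMSO wells with A3A for no effect and wells lacking A3A enzyme for full effect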
# UDG ctr A3A = E. coli UDG inhibitors, confirmation, counter-screen for APOBEC3A inhibitor project, biochemical, single concentration, fluorescence, FAM/TAMRA oligo; AID 504714, 2011; UDG counterscreen, FAM/TAMRA uracil oligo fluorescence; 1,000 tested, under 10 active; inhibition, % at 20 µM; shares compounds with A3A deaminase; call rule not given here
# A3G conf = APOBEC3G deaminase inhibitor retest, confirmation, biochemical, fluorescence, single-stranded DNA substrate, single concentration; recombinant A3G ssDNA deaminase, UDG/FAM-TAMRA fluorescence; AID 493152, 2011; shares compounds with APOBEC3G inh; 890 compounds, 72% hits; inhibition, % at 20 µM;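 active = inhibition reaching a set limit in any replicate at 20 µM, the limit being 80% of the first screen's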
# The depositor's hits bear a star; / = no result shown.
SMILES,A3A deaminase,Fh CTSL1 inh,APOBEC3G inh,sPLA2-III inh,NALP1 yeast inh,A3A conf,UDG ctr A3A,others
CC(=O)NN1C(=O)c2ccccc2NC1c1cccnc1 (stereo unspecified),5.4,3.0,53.7*,3.2,3.9,/,/,A3G conf=-1.5
CN1C2CCC1CC(OC(=O)c1ccc(Cl)cc1)C2 (stereo unspecified),-5.0,3.6,-6.9,-1.9,-16.3,/,/,
C[N+]1(C)[C@@H]2CC[C@H]1CC(OC(=O)C(CO)c1ccccc1)C2 (stereo partly specified),-0.4,-2.9,-1.8,-2.5,20.7,/,/,
COc1cc2c(cc1OC)-c1c(OC)c(OC)cc3c1[C@H](C2)[N+](C)(C)CC3,83.1*,12.4,23.3,2.4,8.4,71.0*,-1.3,
CC(C)[N+]12CCC(CC1)C(C(O)(c1ccccc1)c1ccccc1)C2 (stereo unspecified),/,0.4,/,1.2,1.4,63.1*,/,
C[C@]12CCC3C(CC[C@H]4C[C@H](O)CC[C@]34C)C1[C@@H](O)C[C@@H]2O (stereo partly specified),-2.0,/,-8.7,2.4,/,/,/,
Cn1c[n+](C)cc1C(O)c1ccccc1 (stereo unspecified),60.3*,-1.8,17.0,7.4,14.4,50.7*,-3.2,
COc1ccc(-n2c(C)cc(C(=O)C[N+]34CCN(CC3)CC4)c2C)cc1,59.5*,1.3,9.7,4.7,18.3,70.3*,1.6,
C[n+]1ccc(-c2ccncc2)cc1,74.1*,-3.0,25.2,2.0,-2.9,76.6*,-2.8,
C[N+]12CCC(CC1)C(C(O)(c1cccc(Cl)c1)c1cccc(Cl)c1)C2 (stereo unspecified),86.5*,-0.3,19.7,0.0,27.6,75.3*,2.7,
CC[N+]12CCC(CC1)C(C(O)(c1ccccc1)c1ccccc1)C2 (stereo unspecified),0.0,-0.6,-5.1,-5.4,12.2,/,/,
C[N+]1(C)C2CCC1CC(OC(=O)C(CO)c1ccccc1)C2 (stereo unspecified),67.6*,-1.3,17.0,6.7,-4.3,73.9*,-3.5,
Cc1cc(C(=O)CN2CCCC2)c(C)n1-c1ccc(F)cc1,4.6,2.0,0.9,2.1,/,/,/,
C[N+]1(C)C2CCC1CC(OC(=O)c1ccccc1)C2 (stereo unspecified),50.5*,-1.0,16.8,3.3,/,67.0*,1.3,
COc1ccc(C(C)=O)cc1CN1CC=C(c2ccccc2)CC1,55.8*,-1.8,4.8,/,4.7,32.6*,-2.3,
CCOc1ccc(N2C(=O)NC(=O)/C(=C/c3cnc(SC)nc3)C2=O)cc1,-2.4,-0.6,-5.8,3.1,-1.6,/,/,
CCCN1CCC[C@H](c2cccc(O)c2)C1,-2.5,-4.1,-5.1,-0.8,/,/,/,
O=P(Nc1cccc(Cl)c1)(Oc1ccccc1)Oc1ccccc1,-5.3,0.2,-11.4,-20.9,22.4,/,/,
CCOc1c(P(=S)(N(C)C)N(C)C)c(C)nn1-c1ccccc1,42.1*,-6.5,5.3,-1.9,34.1,4.1,/,
Cc1ccc(C(O)(c2ccc(C)c(C)c2)C2CN3CCC2CC3)cc1C (stereo unspecified),-1.1,-2.6,-5.0,-10.3,7.3,/,/,
